An excerpt weighted towards active compounds, which were near 2.5% of everything screened.
GC-B act: GC-B (human) receptor activation; P20594; HEK293-GC-B cells, CNP EC30, cGMP TR-FRET; 0% at EC30 CNP, 100% saturating CNP; activation, % at 10 µM; 370,000 compounds, 0.11% hits; AID 1920062;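 active = activation at 10 µM reaching about 35% in either raw or pattern-adjusted values, limit read from the data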
aDG glyco up: increases alpha dystroglycan glycosylation. activation, % at 10 µM. 360,000 compounds, 0.22% hits. Pro5-aDG cells, alpha-DG glycosylation AlphaScreen (IIH6); 0% Pro5, 100% B10-LARGE cell signal;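 active = activation of at least 8% versus controls, or a plate z-score of at least 8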;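 also: Pro5 are CHO cells carrying HIG-tagged alpha-DG that lacks glycosylation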
GC-A act: GC-A (human) enzyme activation | P16066 | HEK293 GC-A cells, cGMP TR-FRET, EC30 ANP; 0% at EC30 ANP, 100% saturating ANP | activation, % at 10 µM | 370,000 compounds, 0.14% hits; in the data active = activation above about 40%
Target sequence (P16066 whole entry, looked up): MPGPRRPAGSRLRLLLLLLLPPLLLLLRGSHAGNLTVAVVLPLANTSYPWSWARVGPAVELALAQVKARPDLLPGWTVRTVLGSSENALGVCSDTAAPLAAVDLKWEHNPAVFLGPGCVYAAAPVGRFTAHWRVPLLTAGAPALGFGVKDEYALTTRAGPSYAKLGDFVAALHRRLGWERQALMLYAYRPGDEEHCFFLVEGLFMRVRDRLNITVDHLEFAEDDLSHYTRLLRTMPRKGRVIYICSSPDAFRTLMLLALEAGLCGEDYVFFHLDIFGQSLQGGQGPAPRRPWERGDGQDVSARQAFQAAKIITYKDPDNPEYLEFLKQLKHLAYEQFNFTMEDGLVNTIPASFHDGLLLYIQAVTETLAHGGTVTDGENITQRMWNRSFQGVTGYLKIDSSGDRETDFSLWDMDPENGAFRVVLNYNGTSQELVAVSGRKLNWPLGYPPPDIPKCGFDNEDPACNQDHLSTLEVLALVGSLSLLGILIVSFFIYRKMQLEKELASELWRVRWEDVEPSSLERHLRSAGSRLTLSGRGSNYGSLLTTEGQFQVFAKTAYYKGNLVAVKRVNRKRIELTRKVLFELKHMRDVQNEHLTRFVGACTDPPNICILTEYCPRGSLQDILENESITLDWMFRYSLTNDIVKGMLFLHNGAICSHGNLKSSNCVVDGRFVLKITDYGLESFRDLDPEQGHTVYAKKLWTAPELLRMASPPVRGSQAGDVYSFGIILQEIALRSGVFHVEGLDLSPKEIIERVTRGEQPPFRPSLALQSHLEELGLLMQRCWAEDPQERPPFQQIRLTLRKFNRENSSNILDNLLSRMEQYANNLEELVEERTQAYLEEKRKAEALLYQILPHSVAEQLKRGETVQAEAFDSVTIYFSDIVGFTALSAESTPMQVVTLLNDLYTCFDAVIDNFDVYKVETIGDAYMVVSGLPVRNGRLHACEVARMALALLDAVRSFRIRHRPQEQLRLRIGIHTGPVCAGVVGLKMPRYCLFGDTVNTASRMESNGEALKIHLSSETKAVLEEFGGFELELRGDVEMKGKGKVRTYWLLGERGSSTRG
HSF1 inhib: HSF1 inhibition; activity change, negative = inhibition, % at 7.5 µM (by protocol); 300,000 compounds, 0.77% hits; NIH3T3-HGL HSE-luciferase, MG132-induced, luminescence 8 h; stronger effect = lower value;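 active = more than half of replicate wells show activity change below -50%, luminescence cut by over half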;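 also: luciferase reports HSF-1 transcriptional activity via heat shock element; 0% = median of DMSO wells and -100% = zero luminescence signal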
DYRK1A inh: blocks rat Dyrk1A kinase activity; Q63470; ADP-Glo luminescence, NFATc1 peptide; inhibition, % at 12.5 µM; 310,000 compounds, 0.43% hits; in the data active = inhibition above about 50%;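 also: plate controls were vehicle with enzyme for no effect and no enzyme for full effect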
HSF-1 act: increases HSF-1 driven luciferase reporter signal | activation, % at 9 µM | AID 504408 | NIH3T3-HGL HSF-1 luciferase reporter, MG132, 8 h; 100% = twice DMSO control signal | 300,000 compounds, 1.7% hits;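 active = mean replicate activation of at least 50% with a set share of replicates each reaching 50%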;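 also: 0% = median of the neutral control wells and 100% = twice that signal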
* marks the source's active call; other numbers are inactive results; · = no result shown.

SMILES	GC-B act	aDG glyco up	GC-A act	HSF1 inhib	DYRK1A inh	HSF-1 act
CCS(=O)(=O)c1nc(S(=O)(=O)c2ccc(C)cc2)c(NCCCN2CCCC2=O)s1	0	0	-2	2	-4	5
CCOC(=O)c1nn(-c2ccc(C)cc2)cc1C(=O)c1ccccc1	5	0	1	39	7	59*
N/C(=N\OC(=O)c1ccc(Cl)c([N+](=O)[O-])c1)c1ccccc1	-4	1	46*	26	-4	35
COc1ccccc1NC(=O)C(CC(C)C)NC(=O)C1CCCCC1 (stereo unspecified)	0	0	-9	4	-6	9
COC(=O)c1cc(S(=O)(=O)N2CCOCC2)c(Cl)cc1N1CCOCC1	5	0	0	-4	-1	3
COc1cc2c(cc1OC)C(c1ccc(OC)c(OC)c1OC)CC(=O)N2 (stereo unspecified)	2	0	1	-2	8	-9
O=C(O)Cc1nc(-c2cccnc2)sc1-c1ccc(Br)cc1	-1	0	0	-5	3	-18
Cc1ccccc1CN1CCC(Oc2ccc(C(=O)NCc3ccccn3)cc2)CC1	3	0	0	2	-2	10
CCOc1ccc(NS(=O)(=O)c2coc(C(N)=O)c2)cc1	1	0	-2	-9	-14	5
O=C(c1ccccc1)c1ncc(C(F)(F)F)cc1Cl	-1	0	2	-21	-2	-35
Cc1c(NC(=O)c2cc3c(s2)-c2ccccc2OC3)cccc1[N+](=O)[O-]	59*	1	39	15	0	25
COc1ccc(NC2=C(Cl)C(=O)N(CCc3ccccc3)C2=O)cc1	-3	0	5	34	-4	59*
O=C(/C=C/c1ccccc1)NC(=S)Nc1ccccc1O	-9	0	-4	32	-2	59*
O=C(Nc1ccc2ccccc2n1)c1ccccc1Cl	2	0	7	28	-9	61*
CSc1cccc(NC(=O)c2cccc3cccnc23)c1	-6	0	-2	27	6	54*
Cc1ccc(S(=O)(=O)N2C[C@H]3n4c(=O)ccc(=O)n4C[C@H](OC(=O)Nc4c(C)noc4C)[C@@]3(O)C2)cc1	4	0	3	·	·	·
O/C(=C\c1nc2ccccc2[nH]1)c1cccs1	-2	0	-10	50	-4	60*
C=CCn1c(=N)n(CC(=O)OC)c2ccccc21	8	0	-1	2	-12	11
COc1cc(NC(=O)c2cc3c(C)nc4ccccc4c3o2)cc(OC)c1OC	6	0	4	-51*	13	-52
O=c1c2c3c(sc2nc2n1CCCS2)CCCC3	6	0	-2	3	-3	28
Cc1cc(=O)[nH]c(SCC(=O)N2CCCCCC2)n1	3	0	1	1	7	-13
Cc1ccc(OCC(=O)Nc2ccc3c(c2)OCCO3)cc1C	0	1	-3	-63*	-2	-59
CC(=O)c1ccc(OC(C)C(=O)Nc2cccc(S(=O)(=O)NCc3ccco3)c2)cc1 (stereo unspecified)	0	0	-2	·	-5	·
O=[N+]([O-])c1ccc(-c2nc(C(Cl)Cl)c3ccccc3n2)cc1	-10	0	7	65	-5	115*
Cc1ccc(NC(=O)CCN2CCN(CCO)CC2)cc1Br	-8	0	-2	-1	3	-5
COC(=O)c1cn(NC(=O)C2CCC(C)CC2)c(=O)c2ccccc12 (stereo unspecified)	-10	0	-1	33	-1	81*
COc1ccc(C2=CC(=O)C[C@H](c3ccc(F)cc3)C2)cc1OC	-2	0	5	·	4	·
Cc1ccc(C2/C(=C(\O)c3cnn(-c4ccccc4)c3C)C(=O)C(=O)N2CCN(C)C)o1 (stereo unspecified)	1	0	-5	26	0	66*
S=c1sc2c(Cl)ncnc2n1-c1ccccc1	-15	0	-43	478	-3	565*
CC(C)(C)c1ccc(OCC(=O)N2CCCCCC2)c(Br)c1	1	0	1	37	4	69*
